Assay [1] has as its system Plasmodium falciparum Sir2 (PF13_0152, Sir2A). Nature of the assay: Plasmodium falciparum Sir2A binding compounds – biochemical, small-molecule microarray, 635 nm fluorescence, primary screen (AID 1098).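 Further: score merges spot fluorescence intensity with its signal-to-noise ratio.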 Conditions: fluorescence 635 nm, higher = more signal.
Assay [2] is described as follows: probe aDKK1 binding to arrayed compounds – biochemical, biotinylated probe, 635/667 nm fluorescence, primary screen (AID 1099).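 Further: score merges 667nm spot fluorescence with signal to noise across triplicate slides; reference of the scale not given here.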 Conditions: small-molecule microarray, higher = more signal.
Assay [3] is described as follows: probe aCHRDL2 binding to arrayed compounds – biochemical, biotinylated probe, 635/667 nm fluorescence, primary screen (AID 1100). Conditions: small-molecule microarray, higher = more signal.
Assay [4] in a line: change in splice reporter luminescence, either direction, cell-based, HEK293, spliceosome inhibition project, primary screen (AID 1101).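 Further: HEK293 cells carrying a splicing-competent luciferase reporter gene; test concentration not given here.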 As to conditions: HEK293 splicing luciferase reporter, 24 h, higher = more signal, called active from +8 up or from −8 down. (A reporter such as luciferase makes a cellular process visible.)
Assay [5] has as its target Fibroblast growth factor 10 (Homo sapiens) (UniProt O15520). Put plainly: compounds binding fibroblast growth factor 10 – biochemical, small-molecule microarray, 635 nm fluorescence, primary screen (AID 1102). As to conditions: FGF10 binding, fluorescence 635 nm, higher = more signal.
In assay [6] the test system is glycogen synthase kinase-3 (GSK3A per assay name; protocol says GSK3B). Nature of the assay: compounds binding glycogen synthase kinase-3 – biochemical, small-molecule microarray, 635 nm fluorescence, GSK3A, primary screen (AID 1103). Further: the record names both GSK3A and GSK3B. Conditions: fluorescence 635 nm, higher = more signal.
The target in assay [7] is Epidermal growth factor receptor (Homo sapiens) (UniProt P00533). Put plainly: compounds binding epidermal growth factor receptor – biochemical, small-molecule microarray, 635 nm fluorescence, primary screen (AID 1104).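 Further: score merges 667 nm emission intensity with spot signal to noise over triplicate slides.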 As to conditions: EGFR binding, higher = more signal.
Assay [8] concerns the target Follistatin-related protein 3 (Homo sapiens) (UniProt O95633). Nature of the assay: compounds binding follistatin-related protein 3 – biochemical, small-molecule microarray, 635 nm fluorescence, primary screen (AID 1105).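 Further: score merges emission near 667 nm and signal to noise per printed spot across three slides.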 As to conditions: FSTL3 binding, higher = more signal.
In assay [9] the target is Dickkopf-related protein 1 (Homo sapiens) (UniProt O94907). Nature of the assay: small molecules binding DKK1 protein – biochemical, small-molecule microarray, 635 nm fluorescence scan, primary screen (AID 1106).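 Further: score merges emission near 667 nm with signal to noise over three replicate slides.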 As to conditions: higher = more signal.
Assay [10] deals with Inhibin beta A chain (activin A). Put plainly: small molecules binding activin A – biochemical, small-molecule microarray, 635 nm fluorescence scan, primary screen (AID 1107).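 Further: mouse activin A protein probed at 4.33 µg/mL on printed slides; score merges bound-protein fluorescence near 667 nm with spot signal-to-noise.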 Conditions: INHBA, higher = more signal.

Calls of active or inactive are those of the source.

Chain of Epidermal growth factor receptor (Homo sapiens) (P00533 whole entry, looked up): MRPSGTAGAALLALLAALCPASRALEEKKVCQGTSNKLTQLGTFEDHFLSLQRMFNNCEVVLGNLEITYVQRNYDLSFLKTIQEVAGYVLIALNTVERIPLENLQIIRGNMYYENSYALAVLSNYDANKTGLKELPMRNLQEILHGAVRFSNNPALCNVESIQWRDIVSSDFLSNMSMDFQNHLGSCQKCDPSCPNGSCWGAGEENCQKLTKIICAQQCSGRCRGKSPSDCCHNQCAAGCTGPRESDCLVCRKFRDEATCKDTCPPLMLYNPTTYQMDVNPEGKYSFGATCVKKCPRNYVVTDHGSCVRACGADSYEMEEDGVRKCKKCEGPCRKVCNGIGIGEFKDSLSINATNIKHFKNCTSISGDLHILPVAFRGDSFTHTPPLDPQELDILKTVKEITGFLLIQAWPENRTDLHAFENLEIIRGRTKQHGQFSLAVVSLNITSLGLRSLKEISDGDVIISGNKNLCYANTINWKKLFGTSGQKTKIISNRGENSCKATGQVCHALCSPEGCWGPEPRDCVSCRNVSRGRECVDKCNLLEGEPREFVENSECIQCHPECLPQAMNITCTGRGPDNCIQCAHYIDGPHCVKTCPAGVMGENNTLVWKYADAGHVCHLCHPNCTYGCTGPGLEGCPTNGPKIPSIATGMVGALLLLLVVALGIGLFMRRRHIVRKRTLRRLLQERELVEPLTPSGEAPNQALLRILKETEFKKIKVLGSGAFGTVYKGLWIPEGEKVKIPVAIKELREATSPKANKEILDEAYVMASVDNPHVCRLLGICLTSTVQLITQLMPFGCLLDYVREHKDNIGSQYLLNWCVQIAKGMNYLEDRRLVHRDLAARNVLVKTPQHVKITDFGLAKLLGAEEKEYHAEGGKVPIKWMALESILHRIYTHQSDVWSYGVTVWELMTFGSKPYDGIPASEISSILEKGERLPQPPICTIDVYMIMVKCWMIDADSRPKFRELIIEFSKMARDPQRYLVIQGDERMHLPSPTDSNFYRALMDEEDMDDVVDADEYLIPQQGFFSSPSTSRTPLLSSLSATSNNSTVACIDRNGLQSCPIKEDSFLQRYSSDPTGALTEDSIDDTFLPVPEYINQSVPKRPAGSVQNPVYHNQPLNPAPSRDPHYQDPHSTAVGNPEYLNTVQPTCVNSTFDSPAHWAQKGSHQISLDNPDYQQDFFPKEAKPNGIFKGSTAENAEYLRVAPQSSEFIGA
Chain of Follistatin-related protein 3 (Homo sapiens) (O95633 whole entry, looked up): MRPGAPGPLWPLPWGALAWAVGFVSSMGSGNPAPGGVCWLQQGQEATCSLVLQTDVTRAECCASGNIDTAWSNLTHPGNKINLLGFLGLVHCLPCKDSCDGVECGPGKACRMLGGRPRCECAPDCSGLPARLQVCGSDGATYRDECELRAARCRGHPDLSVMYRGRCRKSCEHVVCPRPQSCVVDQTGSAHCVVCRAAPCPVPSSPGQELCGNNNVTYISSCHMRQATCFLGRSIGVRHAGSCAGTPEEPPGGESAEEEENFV
Chain of Dickkopf-related protein 1 (Homo sapiens) (O94907 whole entry, looked up): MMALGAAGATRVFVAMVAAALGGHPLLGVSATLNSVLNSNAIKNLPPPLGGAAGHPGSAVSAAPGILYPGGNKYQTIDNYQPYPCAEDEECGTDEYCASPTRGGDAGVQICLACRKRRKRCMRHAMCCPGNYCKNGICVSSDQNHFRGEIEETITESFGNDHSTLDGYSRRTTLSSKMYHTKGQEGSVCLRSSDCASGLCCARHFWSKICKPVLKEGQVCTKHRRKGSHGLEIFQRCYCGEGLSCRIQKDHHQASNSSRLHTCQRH
Chain of Fibroblast growth factor 10 (Homo sapiens) (O15520 whole entry, looked up): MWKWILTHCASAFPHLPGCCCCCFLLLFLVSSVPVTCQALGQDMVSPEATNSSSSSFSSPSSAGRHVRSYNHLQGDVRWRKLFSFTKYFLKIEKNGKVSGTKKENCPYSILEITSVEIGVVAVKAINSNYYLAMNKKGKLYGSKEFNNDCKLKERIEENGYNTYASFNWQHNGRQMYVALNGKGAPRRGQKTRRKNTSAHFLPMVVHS

As for `C=C[C@H](COC(C)=O)N(C(=O)OC(C)(C)C)S(=O)(=O)c1ccc(Br)cc1`, the composite z-score in assay [1] came to 0.0995; in assay [2], 1.29; in assay [3], 0.639; in assay [5], 0.619; in [6] it was 0.484; in [7] it was 0.517. The composite z-score in [8] is 0.507; in assay [9] it was 0.717; in [10], 0.838. Also, the z-score in assay [4] was 0.353 (inactive).

For `CC(C)C(=C=CC[C@@H](O)c1ccccc1OCCO)CCO`, the composite z-score in assay [1] is 0.116; in [2], -0.258; in assay [3] it was 0.133; in assay [5], 1.36; in assay [6], 0.0661; in assay [7], -0.195. Also, the composite z-score turned out to be 0.0893 in assay [8], 0.326 in [9] and 0.434 in assay [10]. Besides, the z-score in [4] is -0.0616 (inactive).

As to `COCCOC(=O)N1C(=O)[C@@]2(c3ccccc31)[C@H](c1ccc(O)cc1)N1[C@H](c3ccccc3)[C@H](c3ccccc3)OC(=O)[C@H]1[C@@H]2C(=O)NC[C@H](O)c1ccccc1`, the composite z-score in [1] was 1.12; in [2], -0.0866; in assay [3], -0.0184; in assay [5], 0.12; in assay [6], 0.191; in assay [7], -0.291. Moreover, the composite z-score in assay [8] was -0.195; in [9], -0.341; in [10], -0.202. The z-score in assay [4] was -1.07 (inactive).

On to `CN(C)CCCNC(=O)[C@@]1(C)c2ccccc2C(=O)N(Cc2cc(F)cc(C(F)(F)F)c2)[C@H]1c1ccc(CO)cc1`, for which the composite z-score in [1] was 1.34; in assay [2], -0.226; in [3] it was 0.682; in [5], -1.23; in assay [6], -0.465; in assay [7], -1.63. Also, the composite z-score in assay [8] is -1.19; in assay [9], -0.878; in assay [10], 0.376. In addition, the z-score in assay [4] was -0.249 (inactive).

In the case of `CC1CC/C=C\[C@H]2OC34C=CCN(Cn5nnc6ccccc65)C(=O)[C@H]3N(C(CO)C(C)C)C(=O)[C@@H]4C2C(=O)O1` (stereo not given in full), the composite z-score was 0.868 in assay [1]; -0.165 in [2]; 0.547 in assay [3]; -0.103 in [5]; -0.108 in assay [6]; -0.675 in assay [7]. Further, the composite z-score in assay [8] is -0.551; in assay [9], -0.877; in [10] it was 0.459. In addition, the z-score in [4] is 0.209 (inactive).

On to `CC(C)(C)OC(=O)CC[C@@]1(C(=O)NCC(O)CO)N=C(c2ccc(OCCCO)cc2)O[C@@H]1c1ccccc1N=[N+]=[N-]` (stereo not given in full), for which the composite z-score in assay [1] was 1.72; in [2], 0.836; in assay [3], 1.15; in assay [5], 1.36; in assay [6], -0.454; in assay [7] it was -0.468. For the same molecule, the composite z-score in assay [8] was found to be 0.114; in [9], 0.311; in [10], 0.906. Besides, the z-score in assay [4] was -0.764 (inactive).

As to `CC(=O)NCCCC[C@@H]1NC(=O)[C@@H]2C[C@H](C(=O)NCCCCN(C)C)[C@H](c3cccc(OCCO)c3)N2C1=O`, the composite z-score in [1] is 1.4; in assay [2], -0.0978; in assay [3], 0.529; in assay [5] it was 0.556; in assay [6], 0.117; in [7] it was -0.12. For the same molecule, the composite z-score in assay [8] was 0.227; in assay [9] it was 0.0332; in [10], -0.609. Besides, in assay [4], the z-score is 0.805 (inactive).

In the case of `O=C1OCC=C[C@H]2OC34C=CCN(c5ccc6ccccc6c5)C(=O)[C@H]3N(CCCCCCO)C(=O)[C@@H]4[C@@H]12` (stereo not given in full), the composite z-score is 1.66 in assay [1]; -0.117 in [2]; 0.817 in assay [3]; -0.821 in assay [5]; -1.12 in assay [6]; -1.79 in assay [7]. Besides, the values for the composite z-score in assay [8], in [9] and in assay [10] were -1.69, -0.854 and 0.0633, respectively. Besides, in assay [4], the z-score was -0.076 (inactive).

In the case of `[N-]=[N+]=Nc1ccccc1[C@H]1OC(c2ccc(OCCCO)cc2)=N[C@@]1(Cc1ccccc1)C(=O)O`, the composite z-score in assay [1] came out at 1.68; in assay [2], 0.292; in assay [3] it was 0.381; in assay [5], 0.875; in assay [6], 0.997; in assay [7] it was 0.0509. Besides, the figures for the composite z-score in [8], in assay [9] and in assay [10] were 0.727, 0.293 and 1.12, respectively. In assay [4], the z-score was -1.23 (inactive).

Turning to `O=C1OCCC/C=C\[C@H]2OC34C=CCN(c5ccc6ccccc6c5)C(=O)[C@H]3N(CCCCCCO)C(=O)[C@@H]4C12` (stereo not given in full), the composite z-score in assay [1] was 1.35; in [2], -0.234; in assay [3] it was 0.711; in [5], -0.873; in [6], -0.525; in [7] it was 0.102. Moreover, the composite z-score in assay [8] is 0.0824; in [9] it was -1.71; in [10], 0.998. Moreover, in [4], the z-score is -1.39 (inactive).

As for `C=CCOC(=O)[C@H]1[C@@H]2C(=O)O[C@@H](c3ccccc3)[C@@H](c3ccccc3)N2[C@@H](c2ccc(OCCOC(=O)[C@H]3C[C@H]4C(=O)N5CCC[C@H]5C(=O)N4[C@H]3c3ccc(O)cc3)cc2)[C@]12C(=O)Nc1ccccc12`, the composite z-score in assay [1] is 1.54; in assay [2] it was -0.202; in [3], 0.106; in assay [5], 1.47; in assay [6], 1.36; in [7] it was 0.999. In addition, the composite z-score in assay [8] was determined as 1.39; in [9] it was 1.81; in assay [10], 0.39. Moreover, in [4], the z-score was 0.994 (inactive).

With `CCOC(=O)[C@H]1C/C=C/C[C@H](C(=O)OCC)C(=O)O[C@H]2[C@@H](OC)O[C@H](CO)[C@@H](OC(=O)Nc3ccc(C#N)cc3)[C@@H]2OC1=O`, the composite z-score is 0.859 in [1]; -0.114 in assay [2]; 0.0682 in assay [3]; 0.322 in [5]; -0.0841 in assay [6]; -0.226 in assay [7]. The results for the composite z-score in assay [8], in assay [9] and in [10] were 0.413, -0.255 and 0.189, respectively. Further, in assay [4], the z-score is -2.6 (inactive).

As to `O=C1O[C@H](c2ccccc2)[C@H](c2ccccc2)N2[C@H]1[C@@H](C(=O)Nc1nc3ccccc3s1)[C@]1(C(=O)Nc3ccc(C#CC4(O)CCCCCC4)cc31)[C@H]2c1ccc(OCCO)cc1`, the composite z-score in assay [1] was 1.17; in [2], 0.507; in [3], 0.531; in [5], 1.24; in assay [6] it was 1.02; in [7], 0.662. In addition, the composite z-score in assay [8] was 0.714; in assay [9] it was 0.525; in assay [10], 0.523. Further, the z-score in [4] is 0.053 (inactive).

In the case of `O=C(NCC(F)(F)F)[C@@H]1c2ccccc2C(=O)N(C2CCCCC2)[C@H]1c1ccc(CO)cc1`, the composite z-score in [1] was 1.56; in [2], 0.121; in assay [3], 0.528; in assay [5] it was 0.0573; in assay [6], -0.0294; in assay [7], -0.759. The composite z-score in [8] was 0.177; in [9], -0.783; in [10], -0.0906. The z-score in [4] was 0.283 (inactive).

In the case of `Cc1ccc(C(C)CC(O)C2C=CC3C(=O)N(C)C(=O)C3N2NC(=O)OC(C)(C)C)o1` (stereo not given), the composite z-score in assay [1] was 1.07; in assay [2] it was 0.202; in assay [3] it was 0.0719; in assay [5] it was 0.803; in assay [6] it was 1.29; in assay [7], 0.96. The figures for the composite z-score in assay [8], in [9] and in [10] were 1.3, 0.837 and -0.0924, respectively. The z-score in assay [4] is 1.92 (inactive).

In the case of `C=CCOC(=O)[C@@H]1[C@H]2C(=O)O[C@H](c3ccccc3)[C@H](c3ccccc3)N2[C@H](c2ccc(OCCOC(=O)[C@@H]3C[C@@H]4C(=O)N[C@@H](CCCC[N+](C)(C)C)C(=O)N4[C@@H]3c3cccc(OCCO)c3)cc2)[C@@]12C(=O)Nc1ccc(I)cc12`, the composite z-score is 1.09 in assay [1]; 0.0616 in assay [2]; 0.0011 in assay [3]; 0.591 in assay [5]; 1.19 in assay [6]; 0.779 in [7]. For the same molecule, the results for the composite z-score in [8], in assay [9] and in [10] were 1.25, 0.985 and 0.195, respectively. The z-score in assay [4] is -0.874 (inactive).

Consider `COCCn1c(C(=O)N2CCCC2)cc2c1C[C@H]1CN(C(=O)c3ccccc3)[C@@](Cc3ccc(F)cc3)(C(=O)OC)[C@@H]21`, for which the composite z-score was 1.17 in [1]; 0.418 in [2]; 0.43 in assay [3]; -0.149 in assay [5]; 1.31 in assay [6]; 0.291 in [7]. In addition, the composite z-score in assay [8] was 0.664; in assay [9], 0.131; in assay [10] it was 0.593. Besides, the z-score in [4] is -0.604 (inactive).

Source of the values: PubChem BioAssay.
